The results in this text go back to PubChem BioAssay AID720504 (National Center for Advancing Translational Sciences (NCATS), 2013).

The campaign covered roughly 360,000 compounds. About 10,000 (2.8%) were called active. Another 4% or so got no clear call; they are omitted. Calls follow the shape of the dose curve; as a rule, active = well fitted inhibition curve with a large enough effect; inconclusive = small, poorly fitted or top-dose-only effect; inactive = flat fitted curve, though single readings scatter. The list comes from a sample in which actives are over-represented; it also holds similar structures and randomly drawn compounds.
% is scaled to controls: 0 for no effect and ±100 for the full control effect; potency is read from the fitted curve at half-maximal effect.

In this experiment the target is Serine/threonine-protein kinase PLK1 (Homo sapiens) (UniProt P53350). As to the kind of experiment: qHTS for Inhibitors of PLK1-PDB (polo-like kinase 1 - polo-box domain): Primary Screen. Also: nearly all actives have a fitted effect of over 65% in size. As to max response, negative = inhibition: series mostly up to about 57 µM. The conditions noted are these: Plk1 PBD binding of FITC phosphopeptide, fluorescence polarization. An excerpt: The polo-like kinase 1 (Plk1) is a member of a conserved subfamily of serine / threonine protein kinases that plays a pivotal roles in cell proliferation. It has a C-terminal non-catalytic region called the polo-box domain (PBD) that plays a crucial role in the subcellular localization of the Plk1. […] Furthermore, depletion of the overexpressed Plk1 by RNAi efficiently induces apoptotic cell death in cancer and reduces tumor growth in mouse xenograft models. Thus, targeting Plk1 is an appealing strategy for anti-cancer therapy. Therefore, this project aimed to screen the Molecular Libraries Small Molecule Repository (MLSMR) using a novel approach to find inhibitors that target the Plk1 PBD instead of the conventional N-terminal catalytic domain. This project employed a fluorescence polarization (FP) assay using a FITC-conjugated phospho-9-mer (p-9-mer) peptide and purified human Plk1 PBD protein. The identified small molecule inhibitors of Plk1 PBD can then further be developed into useful tools for biomedical and clinical research that complements or replaces current relevant disease therapy. NIH Chemical Genomics Center [NCGC] NIH Molecular Libraries Probe Centers Network [MLPCN] MLPCN Grant: MH100728 Assay Submitter (PI): Kyung Lee, NCI
Sequence of Serine/threonine-protein kinase PLK1 (Homo sapiens) (P53350 whole entry, looked up, the tested form may be a part): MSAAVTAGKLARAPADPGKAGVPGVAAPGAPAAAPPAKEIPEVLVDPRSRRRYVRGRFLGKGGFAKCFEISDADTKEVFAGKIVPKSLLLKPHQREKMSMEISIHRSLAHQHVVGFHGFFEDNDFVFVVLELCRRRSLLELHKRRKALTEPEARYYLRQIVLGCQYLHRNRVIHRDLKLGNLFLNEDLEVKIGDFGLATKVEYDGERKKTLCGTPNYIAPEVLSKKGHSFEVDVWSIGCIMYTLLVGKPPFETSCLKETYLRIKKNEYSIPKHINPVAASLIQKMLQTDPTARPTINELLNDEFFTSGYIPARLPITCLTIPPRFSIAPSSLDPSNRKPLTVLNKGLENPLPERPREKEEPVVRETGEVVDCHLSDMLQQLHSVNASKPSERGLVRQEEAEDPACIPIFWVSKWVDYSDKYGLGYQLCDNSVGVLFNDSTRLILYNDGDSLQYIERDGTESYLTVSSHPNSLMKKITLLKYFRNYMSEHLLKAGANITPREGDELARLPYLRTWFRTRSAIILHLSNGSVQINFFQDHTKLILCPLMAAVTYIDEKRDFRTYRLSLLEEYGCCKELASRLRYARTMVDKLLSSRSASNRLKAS
Four microliter of 25 nM FITC-p-9-mer + 60 nM Plk1 PBD in buffer solution (final concentrations 25 nM and 60 nM respectively) or 4 uL of 25 nM FITC-p-9-mer (final concentration 25 nM) in buffer will be dispensed into a 1,536 Greiner medium-binding black solid plate. Small molecules at final concentrations of 18 nM to 57 uM and positive control phospho-9-mer (sequence: Ac-PPLHSpTAI-NH2) at final concentrations 26 nM to 57 uM and phospho-13-mer (sequence: Ac-[…]pTAI-NH2) at final concentrations of 1 nM to 2.3 uM will be pin-transferred (23 nL) to the plate via a Kalypsys pin-tool robotics equipped with a 1,536-pin array. The reaction plate will be centrifuged for 1 min at 1000 rpm and incubated at room temperature for 10 min. The FITC fluorescence signals will be read using the PerkinElmer ViewLux plate reader at 480 / 20 nm excitation and 540 / 20 nm S and P polarization emission wavelengths. Reagent bottles will be kept submerged into 4 °C recirculating chiller bath and all liquid lines will be covered with aluminum foil to minimize degradation. Library plates will be screened starting from the lowest to the highest concentrations to minimize compound carryover. Vehicle only plates, with DMSO being pin-transferred instead of compound solutions, will be included regularly throughout the screen to record any systematic shifts in assay signal.
A general note: qHTS replaces the single test concentration by a dilution series.
On to `O=C1NC(=O)N(CCc2ccc(F)cc2)C(=O)/C1=C/C=C/c1ccccc1`, for which the Potency was 0.532 µM (active).

On to `O=C(NCC1=C(c2ccc3ccccc3c2)C[C@@H]2CC[C@H]1N2Cc1ccco1)c1cccs1`, for which the max response, negative = inhibition is -9.52% (inactive). Turning to `CCOc1ccc(-c2cc(C)[n+](CCN(CC)CC)c(-c3ccc(OCC)cc3)c2)cc1`, the max response, negative = inhibition was -4.15% (inactive). As for `CN(C)C(=O)Oc1ccc(OCc2cccc[n+]2C)cc1`, the max response, negative = inhibition was -4.14% (inactive). For `Cc1noc(C)c1CSc1nc2cc(S(=O)(=O)N3CCOCC3)ccc2o1`, the Potency was 21.2 µM (active). As to `CC(C)c1ccc(O)c(CN2CCN(c3ccccc3)CC2)c1`, the max response, negative = inhibition was 6.47% (inactive).

In the case of `COCc1cc(OC(=O)N(C)C)nc(-c2ccc(C)c(Cl)c2)n1`, the max response, negative = inhibition is -4.36% (inactive). As for `CCOC(=O)C1SC2(C(F)(F)C(F)F)CC1(O)c1c(c(OC)c3occc3c1OC)O2` (centres undefined), the max response, negative = inhibition was 0.906% (inactive). In the case of `C=CCN(CC=C)C(=O)Nc1ccc(OCC)cc1`, the max response, negative = inhibition is -8.48% (inactive). On to `CC1=C(C(=O)Nc2ccccc2)SCCO1`, for which the max response, negative = inhibition is -5.57% (inactive). The same measure, in the same setting: for `COc1ccccc1OC(=O)c1ccc(C)c(S(=O)(=O)N2CCOCC2)c1` the value was -17.4% (inactive); for `CCOC(=O)C1(Cc2ccc(Cl)cc2)CCN(C(C)CCn2cccn2)CC1` (centres undefined), -2.75% (inactive); for `CC(C)N(CC#CCC1(O)c2ccccc2-c2ccccc21)C(C)C`, 4.02% (inactive). In the case of `CCc1cccc2c(C#N)cn(CC(=O)N3CCOCC3)c12`, the max response, negative = inhibition is -5.32% (inactive). As to `O=C1NC(=O)N(Cc2ccco2)C(=O)/C1=C\c1ccc(-c2ccc(F)cc2)o1`, the Potency is 0.423 µM (active). On to `CN(C)C(=O)Oc1ccc(NC(=O)N2CCOCC2)cc1`, for which the max response, negative = inhibition is -3.11% (inactive). As to `CC[N+](CC)(CC)CCCCCCCCCC[N+](CC)(CC)CC`, the max response, negative = inhibition was 3.96% (inactive). `CN1CCC(OC(=O)c2cccc(F)c2)CC1`: the max response, negative = inhibition was -15.3% (inactive). On the same count and under the same terms, for `CCCCCCCCCCCCn1ccc(=N)cc1` the value was -4.33% (inactive); for `CC(c1ccccc1)(c1ccccc1)c1ccncc1`, -1.65% (inactive); for `C=CC12CN(C)[C@@H]3C4CO[C@H](C[C@H]41)[C@]1(C(=O)Nc4ccccc41)[C@@H]32` (some centres undefined), -7.71% (inactive). Consider `CN(C)CC1Oc2ccccc2OC1(O)c1ccccc1` (centres undefined), for which the Potency was 5.32 µM (active). As to `COc1ccccc1C1=NCc2nnc(CSC)n2-c2ccc(Cl)cc21`, the max response, negative = inhibition is 2.66% (inactive).

Consider `Cc1ccc(N(C)C(=O)Oc2cccc3ccc(C)nc23)cc1`, for which the max response, negative = inhibition was 0.137% (inactive). With `CCOC(=O)CNC(=O)N1Cc2cc(N3CCCCC3)ccc2-n2nncc2C1`, the max response, negative = inhibition is -3.84% (inactive). For `COc1ccc(N2C(=O)/C(=C/c3ccco3)C(=O)NC2=S)cc1`, the Potency is 2.67 µM (active). As to `COc1cccc(N2C(=O)NC(=O)/C(=C\c3ccc([N+](=O)[O-])s3)C2=O)c1`, the Potency was 5.32 µM (active). The same measure, in the same setting: for `COc1ccc2c(c1)NP(=S)(c1ccccc1)N2` (centres undefined) the value was 3.36 µM (active). With `OC1/C(=C/c2ccc(C(F)(F)F)cc2)N2CCC1CC2` (centres undefined), the max response, negative = inhibition was 3.89% (inactive). `COc1ccccc1N=Nc1c(O)[nH]c(=S)[nH]c1=O`: the max response, negative = inhibition is 13.3% (inactive).

Turning to `C[N+]12CN3CN(CN(C3)C1)C2`, the max response, negative = inhibition is -1.32% (inactive).

In the case of `COP(=O)(NS(=O)(=O)c1ccccc1)OC`, the max response, negative = inhibition is -7.79% (inactive). Same read-out and setting: the figure for `COC(=O)C1=C(c2cc3ccccc3o2)C[C@@H]2CC[C@H]1N2C(=O)NC1CCCCC1` is 0.442% (inactive); for `CN1CCN(C(=O)COc2ccc(C(C)(C)C)cc2Br)CC1` it is -4.1% (inactive). For `CN(C)C(=O)Oc1cc(=O)n2c3c(cccc13)CCC2`, the max response, negative = inhibition is -13.7% (inactive). Still for that read-out and setting: the figure for `CCC(C)n1c(O)c(/C=N/Nc2nc3c(c(=O)n(C)c(=O)n3C)n2C)c(=O)[nH]c1=S` (centres undefined) is -11.1% (inactive). Regarding `O=c1c2ccccc2nc(CBr)n1-c1ccc(Cl)cc1`, the max response, negative = inhibition is -5.73% (inactive). Still for that read-out and setting: the figure for `COC(=O)C1=C(c2ccc(Cl)c(C(F)(F)F)c2)C[C@@H]2CC[C@H]1N2C(=O)NC(C)C` is -9.53% (inactive); for `COc1cccc(C(c2nnnn2-c2ccc3c(c2)OCCO3)N2CCC3(CC2)C(=O)NCN3c2ccccc2)c1OC` (centres undefined) it is -7.89% (inactive).

For the compound `S=C(NCCc1ccccc1)N1Cc2cc(N3CCOCC3)ccc2-n2nncc2C1`, the max response, negative = inhibition is -7.87% (inactive).

`CCN1C(=O)C(=Cc2c(C)n(CC(=O)NCC3CCCO3)c3ccccc23)C(=O)N(CC)C1=S` (centres undefined): the Potency is 1.06 µM (active).

As to `c1ccc(Cc2nn3c(Cn4cnc5ccccc54)nnc3s2)cc1`, the Potency was 11.9 µM (active). With `CCC(=NCc1ccco1)c1c(O)n(Cc2ccccc2)c(=O)[nH]c1=O`, the max response, negative = inhibition is -18.9% (inactive). Take `COc1ccc(CCn2c(O)c(C=NCCCn3ccnc3)c(=O)[nH]c2=O)cc1OC`: the max response, negative = inhibition was -4.17% (inactive). For the compound `COc1cc(C(=S)N2CCOCC2)ccc1O`, the Potency is 11.9 µM (active). Consider `ClC(Cl)(Cl)c1ccccc1`, for which the max response, negative = inhibition is -9.92% (inactive). The same measure, in the same setting: for `N#CC1=C(N)Oc2c(c(=O)oc3ccccc23)C1c1ccccc1OC(=O)c1cccs1` (centres undefined) the value was -2.78% (inactive); for `COc1ccc(-n2nnnc2C(c2cccc3ccccc23)N2CCC(n3c(=O)[nH]c4ccccc43)CC2)cc1` (centres undefined), -4.82% (inactive). Regarding `CCCCC(=O)N/N=C/c1c(O)n(CCC2=CCCCC2)c(=O)[nH]c1=O`, the max response, negative = inhibition is -3.58% (inactive). For `CCOC(=O)C1=C(C)OC(N)=C(C(=O)OC)C12C(=O)Nc1ccc(Br)cc12` (centres undefined), the max response, negative = inhibition was 0.0447% (inactive). As to `CCC(=O)OC(Cc1ccccc1)(c1ccccc1)C(C)CN(C)C` (centres undefined), the max response, negative = inhibition was -11.9% (inactive).

Turning to `CC(=CCOc1ccc2ccc(=O)oc2c1)C1=CC(=O)C(C)(C)O1`, the max response, negative = inhibition is -1.51% (inactive).

As to `Cc1ccc(-n2c(C)cc(/C=C3\C(=O)NC(=O)N(C)C3=O)c2C)cc1C`, the max response, negative = inhibition is -15.6% (inactive). `CCOC(=O)C(O)(c1ccc(N)c(OC)c1)C(F)(F)F` (centres undefined): the max response, negative = inhibition was -1.46% (inactive). With `CCC1(C)CC(CCNCc2ccc(N(C)C)cc2)(c2ccc(F)cc2)CCO1` (centres undefined), the max response, negative = inhibition was -1.51% (inactive). On the same count and under the same terms, for `O=C(Nc1cccc(OC(=O)N2CCCCC2)c1)N1CCOCC1` the value was -15.9% (inactive).

With `O=C1NC(=O)C(C/C=C/c2ccccc2)C(=O)N1`, the max response, negative = inhibition is -29.7% (inactive). Turning to `COc1ccc(C(=O)C2CCCN(Cc3ccc(C)s3)C2)cc1OC` (centres undefined), the max response, negative = inhibition was -12.4% (inactive).

Consider `COc1ccc(CN2C(=O)NC(=O)/C(=C\c3ccc(OC)c(OC)c3OC)C2=O)cc1`, for which the Potency was 7.52 µM (active).
